Bioassay records (PubChem)
PNC assembly inh = perinucleolar compartment assembly inhibition; PC3M PTB-GFP, PNC prevalence imaging, 16 h; stronger effect = lower value; activity change (PNC), negative = inhibition, % at 10 µM; 3.1% of 140,000 active;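 active = readout at or below -70, meaning at least 70% loss of cells showing the perinucleolar compartment, a nuclear body marking cancer cells; inconclusive = readout between -30 and a set limit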;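 note: plate controls were DMSO wells for no effect and camptothecin positive control wells for full effect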
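Compounds are pinned in duplicate onto adhered PC3M cells stably expressing GFP-tagged PTB and incubated 16 h at 37 C. Cells are then fixed, nuclei stained with Hoechst, and PNC-positive cells counted.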
JMJD2E inh = inhibitors of human JMJD2E histone demethylase | B2RXH2 | JMJD2E catalytic domain, FDH-coupled NADH fluorescence (FDH is formaldehyde dehydrogenase) | Potency, µM (top dose mostly 57.1 µM), without a hit: at the highest dose activity change, negative = inhibition, actives largely listed as inhibitors | 1.6% of 230,000 active | AID 2147;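 note: potency is the fitted concentration of half-maximal effect; 0% = wells with enzyme and -100% = buffer wells without enzyme; nearly all actives have a fitted effect of over 50% in size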
HPGD inh = blocks human HPGD enzyme activity; purified HPGD, NADH fluorescence kinetic, PGE2 substrate; P15428; 4.3% of 150,000 active; Potency, µM, without a hit: at the top dose activity change, negative = inhibition, usual class: inhibitors; AID 894; note: potency is the fitted concentration of half-maximal effect
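20 nM HPGD preincubated 15 min at room temperature with compound in 50 mM Tris-HCl pH 8, 0.01% Tween 20. Started with 1 mM NAD+ and 30 uM prostaglandin E2; NADH fluorescence (360/450 nm) read 5 times over 30-s intervals, last minus first.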
ALDH1A1 inh = ALDH1A1 (human) enzyme inhibition; P00352; Purified ALDH1A1, NADH fluorescence, propionaldehyde substrate; Potency, µM (doses to about 75.3 µM), for the others: at the highest dose activity, negative = inhibition, hits mostly inhibitors; 7.3% of 220,000 active; AID 1030;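 note: potency is the fitted concentration of half-maximal effect; plate controls were no enzyme wells and a reference inhibitor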
Target sequence (P00352 whole entry, looked up): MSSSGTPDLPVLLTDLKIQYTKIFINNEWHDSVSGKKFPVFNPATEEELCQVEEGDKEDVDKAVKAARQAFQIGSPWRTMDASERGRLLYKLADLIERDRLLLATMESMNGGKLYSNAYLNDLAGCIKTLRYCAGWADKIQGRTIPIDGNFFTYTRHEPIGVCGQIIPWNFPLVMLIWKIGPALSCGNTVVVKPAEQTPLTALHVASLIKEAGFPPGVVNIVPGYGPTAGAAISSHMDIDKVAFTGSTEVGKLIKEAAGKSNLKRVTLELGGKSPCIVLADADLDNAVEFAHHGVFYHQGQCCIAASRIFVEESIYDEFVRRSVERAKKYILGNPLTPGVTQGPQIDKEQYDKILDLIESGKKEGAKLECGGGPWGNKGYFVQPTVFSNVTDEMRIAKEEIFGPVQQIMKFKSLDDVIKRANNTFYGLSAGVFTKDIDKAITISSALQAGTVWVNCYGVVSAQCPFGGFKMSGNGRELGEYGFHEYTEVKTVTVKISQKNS
* marks the source's active call; other numbers are inactive results; [ ] = remark or other dose. Compounds with a hit are over-represented: about 11% of the library has one in this group of screens. Unless noted, calls come from the whole dose curve; as a rule, active = well fitted inhibition curve with a large enough effect (not every such curve was filed as active); inconclusive = small, poorly fitted or top-dose-only effect, or another doubt; inactive = no such curve, though single readings can be large or run the other way. Unless noted, % is set by controls: 0 for no effect and ±100 for the full control effect.

Results for COc1ccc(/C=C(\C#N)C(=O)NCC2CCCO2)cc1OC (stereo unspecified) ?
PNC assembly inh: inconclusive; JMJD2E inh: inconclusive; HPGD inh: 22µM*; ALDH1A1 inh: inconclusive

What do the screens show for `COC(=O)c1ccccc1NC(=O)CSc1n[nH]c(C)n1`?
PNC assembly inh: -100*; JMJD2E inh: -7%; HPGD inh: -12%; ALDH1A1 inh: 8%

Results for CC1=C(C(=O)OC2CCCCCC2)C(c2ccc(C)o2)C2=C(CCCC2=O)N1 (stereo unspecified) ?
PNC assembly inh: 10; JMJD2E inh: 6%; HPGD inh: inconclusive; ALDH1A1 inh: inconclusive

What do the screens show for `O=C(Oc1ccccc1)c1ccc2nsnc2c1`?
PNC assembly inh: 5; JMJD2E inh: 3%; HPGD inh: -5%; ALDH1A1 inh: 4µM*

How did COCCCn1c(=O)/c(=C\c2ccccc2OC(F)F)s/c1=C(/C#N)C(=O)N1CCOCC1 do in these assays?
JMJD2E inh: -4%; ALDH1A1 inh: 6.3µM*

How did COc1ccc(/C=C2/N=C3CCCCCN3C2=O)cc1 do in these assays?
JMJD2E inh: 4%; ALDH1A1 inh: inconclusive

Results for Cc1[nH]nc2ncc(C(=O)c3ccccc3O)cc12 ?
PNC assembly inh: 8; JMJD2E inh: -2%; HPGD inh: -24%; ALDH1A1 inh: 9%

Results for CN1CCN(C(=O)c2ccc3c(=O)n(Cc4ccc(Cl)cc4)c(=S)[nH]c3c2)CC1 ?
PNC assembly inh: -8; JMJD2E inh: -2%; HPGD inh: -19%; ALDH1A1 inh: 22µM*

Results for COc1ccc(C2=NOC(C(=O)N3CCCCCC3)C2)cc1OC (stereo unspecified) ?
PNC assembly inh: 7; JMJD2E inh: -4%; ALDH1A1 inh: 12%

Results for COc1ccccc1/C=C/C=C1\Oc2c(ccc(O)c2CN2CCN(CCO)CC2)C1=O ?
PNC assembly inh: -28; JMJD2E inh: -24%; HPGD inh: 16µM*; ALDH1A1 inh: inconclusive

How did Cc1ccc(NC(=O)N[C@H](C(=O)O)C(C)C)c(C)c1 do in these assays?
JMJD2E inh: -5%

How did Cc1sc2cc3c(c(C(=O)c4ccccc4)[n+]2c1C)-c1cccc2cccc-3c12 do in these assays?
PNC assembly inh: 16; JMJD2E inh: inconclusive; HPGD inh: -11%; ALDH1A1 inh: -2%

What do the screens show for `CCCc1nnc(SCC(=O)O)n1CC`?
JMJD2E inh: -6%

What do the screens show for `NC(=O)NCCC1=CCCCC1`?
PNC assembly inh: 34; JMJD2E inh: 1%; HPGD inh: 0%; ALDH1A1 inh: -3%

What do the screens show for `C[C@@H]1C=C[C@](Cc2ccccc2)(C(=O)NCCCNc2ncc(C(F)(F)F)cc2Cl)N1C(=O)c1ccccc1`?
JMJD2E inh: inconclusive; HPGD inh: -23%; ALDH1A1 inh: inconclusive

Results for COc1ccc(N(C)S(=O)(=O)c2cccc(C(=O)NCc3ccc4c(c3)OCO4)c2)cc1 ?
JMJD2E inh: -5%; ALDH1A1 inh: -8%

What do the screens show for `Brc1ccc(-c2nnc3sc(CN4CCC5(CC4)OCCO5)cn23)cc1`?
PNC assembly inh: 20; JMJD2E inh: 8%; HPGD inh: inconclusive; ALDH1A1 inh: -7%

Results for COc1ccc(Cl)cc1N(CC(=O)NC(C)(C)C)S(=O)(=O)c1ccc(C)c([N+](=O)[O-])c1 ?
PNC assembly inh: 35; JMJD2E inh: 7%; HPGD inh: -16%; ALDH1A1 inh: -3%

Results for O=C(O)[C@@H]1[C@@H]2C[C@@H]3[C@@H](OC(=O)[C@@H]31)[C@H]2Br ?
HPGD inh: 3%; ALDH1A1 inh: 8%[13.5 µM]

What do the screens show for `O=C(Cn1nc(CNc2ccc(Br)cc2)[n+]2c1CCCCC2)c1ccc([N+](=O)[O-])cc1`?
JMJD2E inh: -3%

What do the screens show for `CCCCn1c2ccc(F)cc2c2nnc(NN)nc21`?
JMJD2E inh: -7%; ALDH1A1 inh: 2.2µM*

What do the screens show for `Cc1nc(C)c(C(=O)C2=C(O)C(=O)N(CCN3CCOCC3)C2c2cccnc2)s1` (stereo unspecified)?
PNC assembly inh: inconclusive; JMJD2E inh: inconclusive; HPGD inh: -16%; ALDH1A1 inh: -3%

How did O=S(=O)(NC1CCCCC1)c1ccc(-c2csnn2)s1 do in these assays?
PNC assembly inh: 7; JMJD2E inh: -1%; HPGD inh: 14µM*; ALDH1A1 inh: -4%

How did CN(C)c1ccc(/C=C/c2ccc3c4ccccc4ccc3[n+]2-c2ccccc2)cc1 do in these assays?
JMJD2E inh: inconclusive; ALDH1A1 inh: 13µM*

Results for CC1(C)OC(=O)C(=NNc2ccc(Cl)cc2)C(=O)O1 ?
PNC assembly inh: 5; JMJD2E inh: 0%; HPGD inh: -27%; ALDH1A1 inh: 3.2µM*

Results for CCN(CC)c1ccc(NC(=O)c2ccc3c(c2)c(C)c(C)n3C)cc1 ?
JMJD2E inh: -25%; ALDH1A1 inh: inconclusive

How did O=C(O)CSc1nc(-c2ccccc2)nc2c1oc1ccccc12 do in these assays?
PNC assembly inh: 1; JMJD2E inh: 3%; HPGD inh: inconclusive; ALDH1A1 inh: inconclusive

Results for COc1ccc(N2C(=O)C(Cl)=C(N(CCO)Cc3ccccc3)C2=O)cc1 ?
PNC assembly inh: -125*; JMJD2E inh: 5%; HPGD inh: -7%; ALDH1A1 inh: -8%

What do the screens show for `CSC(=NC#N)N1CCN(c2ccc([N+](=O)[O-])cc2)CC1`?
JMJD2E inh: -20%; ALDH1A1 inh: 18µM*

How did N#Cc1c(N)sc(=S)c2c1CCCCC2 do in these assays?
PNC assembly inh: 44; JMJD2E inh: 22µM*; HPGD inh: 16µM*; ALDH1A1 inh: inconclusive

How did COC(=O)C(CC(=O)c1ccc(Br)cc1)n1ccnc1 (stereo unspecified) do in these assays?
PNC assembly inh: -8; JMJD2E inh: 13%; HPGD inh: 2.5µM*; ALDH1A1 inh: 0.45µM*

How did COc1ccc(C2C(C(=O)NCC3CCCO3)CCC(=O)N2c2ccc3c(c2)OCO3)cc1 (stereo unspecified) do in these assays?
PNC assembly inh: 18; JMJD2E inh: -4%; HPGD inh: 5%; ALDH1A1 inh: 14µM*

Results for O=C(NCc1ccco1)c1cccs1 ?
PNC assembly inh: -3; JMJD2E inh: -4%; HPGD inh: 25µM*; ALDH1A1 inh: inconclusive

What do the screens show for `COC(=O)C(CCSC)NC(=O)c1cc2c(n(-c3ccccc3)c1=O)CC(C)(C)CC2=O` (stereo unspecified)?
PNC assembly inh: 18; JMJD2E inh: inconclusive; HPGD inh: -7%; ALDH1A1 inh: 28µM*

Results for Cc1cc(S(=O)(=O)N2CCN=C2c2ccccc2)c(Cl)cc1Cl ?
PNC assembly inh: 5; JMJD2E inh: -5%; HPGD inh: -1%; ALDH1A1 inh: -7%

What do the screens show for `Cc1cc(C)cc(-n2c(C)cc(C(=S)N3CCOCC3)c2C)c1`?
PNC assembly inh: 16; JMJD2E inh: -1%; HPGD inh: 4µM*; ALDH1A1 inh: -11%

What do the screens show for `CC(C)Cn1c(=S)[nH]c2cc(Cl)ccc21`?
JMJD2E inh: -9%; ALDH1A1 inh: 8.9µM*

Results for CC1SC(c2ccc(Cl)cc2Cl)NC1=O (stereo unspecified) ?
PNC assembly inh: 25; JMJD2E inh: 1%; HPGD inh: -2%; ALDH1A1 inh: 10%

How did COc1cc(N2C(=O)C=CC2=O)c(OC)cc1Cl do in these assays?
JMJD2E inh: 1%; ALDH1A1 inh: 8.9µM*
